Laboratory results from PubChem BioAssay.
Calls of active or inactive are those of the source.

How the values were obtained:
[1] = small molecules captured by biotinylated probe aFSTL3 – biochemical, small-molecule microarray, fluorescence 635/667, stem cell growth factor project, primary screen (AID 1064); details: higher = more signal;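 also: measures binding of the biotinylated anti-FSTL3 antibody to printed compounds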
[2] = binders from COS7 lysate, DM2A8 probe, primary screen, torsin A project, cell lysate, small-molecule microarray, fluorescence 635/667 (AID 1065); details: higher = more signal, COS7 lysate expressing mutant human TOR1A
[3] = small molecules captured by biotinylated probe aFGF2 – biochemical, small-molecule microarray, fluorescence 635/667, stem cell growth factor project, primary screen (AID 1067); details: higher = more signal;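 also: measures binding of biotinylated aFGF2 protein to printed compounds on slides; z-score merges feature fluorescence and signal-to-noise across triplicate slides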
[4] = small molecules captured by biotinylated probe aFGF10 – biochemical, small-molecule microarray, fluorescence 635/667, stem cell growth factor project, primary screen (AID 1071); details: higher = more signal;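 also: score merges 667 nm spot intensity and signal to noise from triplicate slides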
[5] = biological target: Neurogenic locus notch homolog protein 2 (Homo sapiens) (UniProt Q04721); test: small molecules binding Notch2 protein – biochemical, small-molecule microarray, 635 nm fluorescence, stem cell growth factors, primary screen (AID 1073); details: higher = more signal
[6] = biological target: Pro-neuregulin-1, membrane-bound isoform (Homo sapiens) (UniProt Q02297); test: small molecules binding neuregulin-1 protein – biochemical, small-molecule microarray, fluorescence 635/667, psychiatric disease protein project, primary screen (AID 1075); details: NRG1 binding, 635 nm fluorescence, higher = more signal;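 also: score combines 667 nm spot fluorescence with signal to noise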
[7] = test system: Neuregulin-1 EGF-like domain; test: small molecules binding NRG1 EGF domain – biochemical, small-molecule microarray, 635 nm fluorescence, primary screen (AID 1081); details: higher = more signal;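 also: binding of the protein to compounds printed on small-molecule microarray slides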
[8] = FRG1 expression reporter modulators in myotubes – cell-based, C2C12 myotubes, firefly/Renilla luciferase, luminescence, FRG1 inhibition for FSHD, primary screen (AID 1084); details: FRG1 promoter luciferase, higher = more signal, called active from +8 up or from −8 down
[9] = small molecules captured by biotinylated probe aFST – biochemical, small-molecule microarray, fluorescence 635/667, stem cell growth factor project, primary screen (AID 1086); details: higher = more signal;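 also: score merges 667 nm fluorescence with signal-to-noise of each printed compound spot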
[10] = binders of probe aHhip on microarray, primary screen, stem cell growth factor project, biochemical, small-molecule microarray, fluorescence 635/667 (AID 1087); details: higher = more signal;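 also: score merges spot fluorescence at 667nm with spot signal to noise ratio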

Chain of Pro-neuregulin-1, membrane-bound isoform (Homo sapiens) (Q02297 whole entry, looked up, the tested form may be a part, canonical isoform): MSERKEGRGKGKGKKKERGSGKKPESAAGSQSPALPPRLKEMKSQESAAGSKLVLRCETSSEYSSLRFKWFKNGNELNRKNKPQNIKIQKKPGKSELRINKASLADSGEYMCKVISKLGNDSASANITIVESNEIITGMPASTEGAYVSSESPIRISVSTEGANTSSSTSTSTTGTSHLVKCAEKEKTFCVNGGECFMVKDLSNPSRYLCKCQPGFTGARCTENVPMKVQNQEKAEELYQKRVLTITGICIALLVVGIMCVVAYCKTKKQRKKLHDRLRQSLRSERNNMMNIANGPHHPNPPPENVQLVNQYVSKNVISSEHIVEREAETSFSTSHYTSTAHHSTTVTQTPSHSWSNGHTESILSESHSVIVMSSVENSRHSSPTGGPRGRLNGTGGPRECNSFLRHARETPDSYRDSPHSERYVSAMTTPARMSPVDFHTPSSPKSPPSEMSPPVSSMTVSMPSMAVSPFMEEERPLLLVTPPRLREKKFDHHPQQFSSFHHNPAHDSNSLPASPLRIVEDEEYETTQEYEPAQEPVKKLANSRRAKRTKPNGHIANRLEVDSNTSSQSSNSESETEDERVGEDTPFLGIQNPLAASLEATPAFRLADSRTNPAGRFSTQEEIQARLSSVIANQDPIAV
Chain of Neurogenic locus notch homolog protein 2 (Homo sapiens) (Q04721 whole entry, looked up, canonical isoform): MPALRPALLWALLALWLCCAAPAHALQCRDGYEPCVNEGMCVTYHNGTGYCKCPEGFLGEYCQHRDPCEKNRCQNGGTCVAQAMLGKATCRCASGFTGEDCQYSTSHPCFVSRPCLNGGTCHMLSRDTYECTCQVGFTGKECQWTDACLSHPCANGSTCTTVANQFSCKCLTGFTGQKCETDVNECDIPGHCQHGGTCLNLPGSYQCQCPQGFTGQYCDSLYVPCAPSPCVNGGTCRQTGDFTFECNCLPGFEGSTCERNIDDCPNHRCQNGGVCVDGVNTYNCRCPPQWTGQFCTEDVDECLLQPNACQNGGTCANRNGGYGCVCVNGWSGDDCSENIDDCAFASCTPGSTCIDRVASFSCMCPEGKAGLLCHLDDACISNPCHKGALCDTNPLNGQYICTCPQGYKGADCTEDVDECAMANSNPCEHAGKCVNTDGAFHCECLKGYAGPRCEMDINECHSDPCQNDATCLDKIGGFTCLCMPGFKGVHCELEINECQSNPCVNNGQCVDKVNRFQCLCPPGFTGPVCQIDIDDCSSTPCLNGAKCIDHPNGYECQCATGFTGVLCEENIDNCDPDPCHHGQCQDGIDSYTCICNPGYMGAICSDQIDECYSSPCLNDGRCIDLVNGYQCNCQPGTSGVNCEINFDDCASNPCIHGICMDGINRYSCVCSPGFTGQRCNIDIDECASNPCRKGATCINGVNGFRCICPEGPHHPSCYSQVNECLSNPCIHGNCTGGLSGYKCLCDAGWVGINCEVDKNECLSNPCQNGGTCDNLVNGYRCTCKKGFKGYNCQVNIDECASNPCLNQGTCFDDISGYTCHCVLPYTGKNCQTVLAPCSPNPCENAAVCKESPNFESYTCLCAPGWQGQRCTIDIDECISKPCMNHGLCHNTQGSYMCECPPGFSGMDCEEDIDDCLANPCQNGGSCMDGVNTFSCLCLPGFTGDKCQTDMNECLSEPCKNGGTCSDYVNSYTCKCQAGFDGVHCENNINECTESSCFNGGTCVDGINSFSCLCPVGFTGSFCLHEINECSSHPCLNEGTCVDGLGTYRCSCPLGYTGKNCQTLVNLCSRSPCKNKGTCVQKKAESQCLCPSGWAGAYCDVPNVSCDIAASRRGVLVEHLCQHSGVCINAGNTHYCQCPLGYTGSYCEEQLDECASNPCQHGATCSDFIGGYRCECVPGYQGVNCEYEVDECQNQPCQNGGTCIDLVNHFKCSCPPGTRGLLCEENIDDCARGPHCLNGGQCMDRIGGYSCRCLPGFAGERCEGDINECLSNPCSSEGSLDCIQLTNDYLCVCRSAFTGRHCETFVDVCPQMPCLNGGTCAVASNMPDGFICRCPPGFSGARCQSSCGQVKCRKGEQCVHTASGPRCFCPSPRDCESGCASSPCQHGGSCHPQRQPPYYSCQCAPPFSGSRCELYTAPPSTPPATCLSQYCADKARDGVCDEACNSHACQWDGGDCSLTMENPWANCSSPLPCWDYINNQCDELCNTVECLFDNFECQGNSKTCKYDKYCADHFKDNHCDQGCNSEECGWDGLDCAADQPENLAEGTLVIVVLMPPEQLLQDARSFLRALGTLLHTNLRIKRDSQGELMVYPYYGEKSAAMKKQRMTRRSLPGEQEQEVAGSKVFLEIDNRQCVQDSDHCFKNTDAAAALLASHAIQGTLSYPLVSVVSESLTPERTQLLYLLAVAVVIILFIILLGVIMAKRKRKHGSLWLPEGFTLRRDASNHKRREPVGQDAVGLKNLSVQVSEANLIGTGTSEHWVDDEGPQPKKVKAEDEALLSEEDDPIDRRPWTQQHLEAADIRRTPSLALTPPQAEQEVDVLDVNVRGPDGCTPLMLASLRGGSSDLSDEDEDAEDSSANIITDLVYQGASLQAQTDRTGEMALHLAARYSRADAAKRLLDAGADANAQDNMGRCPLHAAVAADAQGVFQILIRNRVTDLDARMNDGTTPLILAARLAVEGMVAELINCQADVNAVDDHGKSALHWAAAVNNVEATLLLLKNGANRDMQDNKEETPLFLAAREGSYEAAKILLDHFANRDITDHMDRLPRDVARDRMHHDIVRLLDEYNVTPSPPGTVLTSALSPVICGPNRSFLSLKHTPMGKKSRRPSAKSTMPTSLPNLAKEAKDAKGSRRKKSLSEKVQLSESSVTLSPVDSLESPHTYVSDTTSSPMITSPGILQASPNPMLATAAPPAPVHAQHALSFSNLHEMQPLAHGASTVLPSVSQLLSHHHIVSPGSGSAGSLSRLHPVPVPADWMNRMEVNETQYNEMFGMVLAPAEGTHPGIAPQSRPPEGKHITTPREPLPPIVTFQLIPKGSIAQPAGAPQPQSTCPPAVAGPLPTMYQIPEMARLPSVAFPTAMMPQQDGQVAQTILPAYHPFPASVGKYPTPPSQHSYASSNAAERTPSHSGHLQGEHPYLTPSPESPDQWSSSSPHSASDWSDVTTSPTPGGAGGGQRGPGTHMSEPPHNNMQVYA

Structure (SMILES) | composite z-score [1] | composite z-score [2] | composite z-score [3] | composite z-score [4] | composite z-score [5] | composite z-score [6] | composite z-score [7] | z-score [8] | composite z-score [9] | composite z-score [10]
O=C1OCCC/C=C\[C@H]2OC34C=CCN(Cn5nnc6ccccc65)C(=O)[C@H]3N(CCCO)C(=O)[C@@H]4C12 (stereo not given in full) | 0.415 | -0.652 | -0.017 | -1 | -0.936 | 0.995 | 1.13 | -0.126 (inactive) | -1.28 | -0.271
COc1ccccc1CN1C(=O)c2ccccc2[C@](Cc2ccccc2I)(C(=O)NCc2ccccc2)[C@@H]1c1ccc(CO)cc1 | 0.317 | 1.33 | -0.0614 | 0.197 | 0.106 | 0.923 | 0.535 | -1.13 (inactive) | 0.182 | 0.154
O=C(N1CCCCC1)[C@]1(CCS(=O)(=O)c2ccccc2)N=C(c2ccc(OCCCO)cc2)O[C@@H]1c1ccccc1 | 1.04 | 0.815 | 0.215 | 0.803 | 0.773 | 1.49 | 1.11 | -1.79 (inactive) | 0.636 | 0.0623
C=C(CCCC)/C(=C/C[C@@H](OC(=O)c1ccncc1)c1ccc(CO)o1)c1cc(C(=O)OC)ccc1OC | -0.489 | 1.44 | -0.0887 | 0.318 | 0.738 | 1.52 | 1.27 | -0.986 (inactive) | 0.448 | 0.0722
NC(=O)[C@]1(Cc2ccccc2)N=C(c2ccc(OCCCO)cc2)O[C@@H]1c1ccccc1 | 0.207 | -0.911 | 0.0121 | 0.161 | 1.15 | 1.59 | 1.12 | -0.573 (inactive) | 0.503 | -0.214
CC(C)C[C@@H]1NC(=O)[C@@H]2C[C@H](C(=O)NCCCCN(C)C)[C@H](c3ccc(O)cc3)N2C1=O | 0.493 | -0.202 | -0.167 | -1.02 | -1.32 | -0.343 | 0.443 | 1.92 (inactive) | -0.819 | -0.0296
O=C(NCC(O)CO)[C@]1(CCS(=O)(=O)c2ccccc2)N=C(c2ccc(OCCCO)cc2)O[C@@H]1c1ccccc1 (stereo not given in full) | 0.871 | 1.87 | -0.0064 | -0.299 | 0.158 | 2.3 | 1.3 | 0.47 (inactive) | 1.08 | -0.288
CO[C@H]1O[C@H](CO)[C@@H](OC(=O)Nc2ccc(C(F)(F)F)cc2)[C@H](OC(=O)Nc2ccccc2)[C@@H]1OC(=O)Nc1ccccc1 | -0.181 | -0.0087 | 0.113 | 0.392 | 1.29 | 0.781 | 0.879 | 5.33 (inactive) | 0.234 | -0.188
COCCOC(=O)N1C(=O)[C@@]2(c3cc(C#CCC(C(=O)OC)C(=O)OC)ccc31)[C@H](c1ccccc1OCCO)N1[C@H](c3ccccc3)[C@H](c3ccccc3)OC(=O)[C@H]1[C@@H]2C(=O)Nc1nc2ccccc2s1 | -0.144 | 1.2 | -0.0335 | 1.19 | 1.2 | 1.37 | 1.06 | 0.0053 (inactive) | 0.417 | 0.417
COCCCNC(=O)[C@]1(Cc2ccccc2N=[N+]=[N-])N=C(c2ccc(OCCCO)cc2)O[C@@H]1c1ccccc1CN=[N+]=[N-] | 0.201 | 0.157 | 0.182 | 1.05 | 1.68 | 1.49 | 1.33 | -0.0402 (inactive) | 1.33 | -0.0296
Cc1ccc(N2C(=O)c3ccccc3[C@@H](C(=O)NCC(C)C)[C@@H]2c2ccc(CO)cc2)nc1 | 0.341 | -0.751 | -0.161 | -0.494 | -1.07 | -0.265 | 0.346 | -0.788 (inactive) | -0.473 | -0.0645
O=C1OCC=C[C@H]2OC34C=CCN(c5ccc(Cl)cc5)C(=O)[C@H]3N(CCCO)C(=O)[C@@H]4[C@@H]12 (stereo not given in full) | 0.768 | -0.38 | -0.0847 | -0.573 | -1.6 | 0.3 | 1.41 | -0.0992 (inactive) | -0.415 | -0.277
C=CCN1C(=O)[C@]2(COC(c3ccc(OCCCO)cc3)=N2)Cc2ccccc21 | 0.842 | 0.33 | 0.136 | 0.115 | 0.595 | 0.977 | 1.08 | -0.664 (inactive) | 0.258 | -0.3
[N-]=[N+]=NCc1ccccc1C[C@@]1(C(=O)NCc2ccccc2)N=C(c2ccc(OCCCO)cc2)O[C@@H]1c1ccccc1CN=[N+]=[N-] | 0.705 | 0.425 | 0.107 | 0.809 | 0.933 | 0.926 | 1.05 | -1.95 (inactive) | 0.803 | 0.553
C=CCC(OC(C)=O)[C@@H]1[C@@H](N(Cc2ccc(-c3ccccc3)cc2)C(=O)c2ccc(C)cc2)c2cc(OCCCO)ccc2N1C(=O)Cc1ccc(OC)cc1 (stereo not given in full) | -0.0305 | 0.0667 | -0.078 | 0.27 | -0.0045 | -0.369 | -0.453 | -1.32 (inactive) | 0.255 | -0.0994
C=CCC(OC(C)=O)[C@@H]1[C@@H](N(Cc2cc3ccccc3o2)C(=O)c2cccc3ccccc23)c2cc(OCCCO)ccc2N1C(=O)Cc1ccc(OC)cc1 (stereo not given in full) | -0.295 | -0.52 | -0.0128 | 0.0939 | 0.0751 | 0.758 | 0.111 | -0.709 (inactive) | -0.0464 | -0.109
O=C1O[C@H](c2ccccc2)[C@H](c2ccccc2)N2[C@H]1[C@@H](C(=O)N1CCCCCCC1)[C@]1(C(=O)Nc3ccc(C#CC4=CCCCC4)cc31)[C@H]2c1ccc(O)cc1 | 3.8 | 2.87 | 1.05 | 1.46 | 1.84 | 2.87 | 1.54 | 0.805 (inactive) | 3.41 | 2.58

Structure (SMILES) | composite z-score [1] | composite z-score [2] | composite z-score [3] | composite z-score [4] | composite z-score [5] | composite z-score [6] | composite z-score [7] | z-score [8] | composite z-score [9] | composite z-score [10]
C=C(C(=O)CC[C@@H](OC(=O)c1cccnc1)c1ccc(OCCO)cc1)C(C)C | -0.408 | -0.294 | -0.113 | 1.27 | -0.121 | 0.739 | 1.06 | -2.68 (inactive) | 0.128 | -0.0994
O=C1O[C@H](c2ccccc2)[C@H](c2ccccc2)N2[C@H]1[C@@H](C(=O)NC[C@H](O)c1ccccc1)[C@]1(C(=O)Nc3ccc(C#CC4=CCCCC4)cc31)[C@H]2c1ccc(O)cc1 | 0.84 | 0.891 | 0.146 | 0.962 | 0.671 | 1.4 | 1.16 | 0.733 (inactive) | 0.826 | -0.0618
CC1CC/C=C\[C@H]2OC34C=CCN(Cn5nnc6ccccc65)C(=O)[C@H]3N(CCCO)C(=O)[C@@H]4C2C(=O)O1 (stereo not given in full) | 0.536 | -1.14 | -0.0973 | -0.988 | -0.955 | 1.38 | 1.57 | -0.275 (inactive) | -0.474 | -0.196
C=CC[C@@]1(C(=O)OC)N=C(c2ccc(OCCCO)cc2)O[C@@H]1c1ccccc1CN=[N+]=[N-] | 0.0729 | 0.0269 | -0.116 | -0.438 | 0.406 | 0.482 | 1.1 | -0.484 (inactive) | 0.166 | -0.199
[N-]=[N+]=NCc1ccccc1C[C@]1(C(=O)N2CCOCC2)N=C(c2ccc(OCCCO)cc2)O[C@H]1c1ccccc1 | 0.303 | 0.18 | -0.0455 | 0.686 | 0.412 | 0.766 | 0.542 | -3.67 (inactive) | 0.912 | -0.0994
C=CCC(OC(C)=O)[C@@H]1[C@@H](N(Cc2cc3ccccc3o2)C(=O)c2cccc3ccccc23)c2cc(OCCCO)ccc2N1C(=O)Cc1ccc2ccccc2c1 (stereo not given in full) | -0.0977 | 0.0901 | -0.0383 | 0.0537 | -0.127 | 0.144 | 0.195 | -2.3 (inactive) | 0.309 | 0.0749
CCCC[C@H]1C[C@@H]1[C@@H]1N(P(=O)(c2ccccc2)c2ccccc2)[C@](CO)(c2ccccc2)CC12CC2 | 0.488 | -0.363 | 0.0231 | 0.106 | 1.44 | 0.936 | 1.05 | 0.273 (inactive) | 1.03 | 0.235
C=C(C(=O)CC[C@@H](OC(C)=O)c1ccc(OCCO)cc1)C(C)C | 0.0823 | 0.366 | -0.0676 | 0.853 | 0.146 | 0.845 | 1.19 | 2.4 (inactive) | -0.193 | -0.287
Cc1ccc(C(C)CC(O)C2C=CC3C(=O)NC(=O)C3N2Nc2ccccn2)o1 (stereo not given) | -0.0428 | 0.573 | -0.0951 | 0.174 | -0.0116 | 0.753 | 0.845 | 0.327 (inactive) | 0.0821 | -0.249
CN1C(=O)C2C=CC(C(O)C(C)(C)C)N(Nc3ccccc3)C2C1=O (stereo not given) | 0.207 | -0.565 | -0.14 | -0.181 | 0.0262 | 1.4 | 0.291 | -0.269 (inactive) | 0.0082 | -0.173
C=C[C@H](C)[C@H](O)c1ccc(OCCO)cc1 | 0.254 | -0.716 | -0.243 | -1.14 | -2.21 | -0.758 | -0.694 | 5.78 (inactive) | -0.91 | -0.204
C=C(/C(=C/C[C@@H](OC(C)=O)c1ccc(CO)o1)c1cnc2ccccc2c1)C(C)C | -0.524 | 1.53 | -0.0766 | 1.13 | 1.53 | 0.766 | 1.32 | 0.439 (inactive) | 0.284 | -0.0618
NC(=O)NCC#Cc1ccc2c(c1)[C@]1(C(=O)N2)[C@H](c2ccccc2OCCO)N2[C@H](c3ccccc3)[C@H](c3ccccc3)OC(=O)[C@H]2[C@@H]1C(=O)N1CCCCCCC1 | 3.75 | 1.38 | 0.866 | 0.803 | 1.38 | 1.31 | 1.08 | -1.7 (inactive) | 3.41 | 3.04
O=C1O[C@@H](c2ccccc2)[C@@H](c2ccccc2)N2[C@@H](c3ccc(O)cc3)[C@]3(C(=O)Nc4ccc(C#CCCO)cc43)[C@@H](C(=O)N3CCCCCCC3)[C@H]12 | 2.71 | 1.72 | 0.442 | 0.888 | 0.347 | 1.62 | 1.25 | -1.61 (inactive) | 2.57 | 1.64
CCOC1=C2C(c3ccc(C)cc3)N(S(=O)(=O)c3ccc(C)cc3)CC2n2c(=O)n(-c3ccccc3)c(=O)n2C1 (stereo not given) | -0.19 | 0.475 | 0.0876 | 0.94 | 1.55 | 1.13 | 0.0031 | -3.93 (inactive) | 0.701 | -0.26
COC(=O)[C@@]1(Cc2ccc(F)cc2)[C@H]2c3cc(C(=O)N4CCCC4)n(CCc4ccc(OC)c(Br)c4)c3C[C@H]2CN1C(=O)c1ccccc1 | 0.502 | 1.27 | 0.266 | 0.832 | 1.83 | 1.55 | 1.29 | -0.784 (inactive) | 1.94 | 1.68
